# Experimental data published in PubChem BioAssay (Tox21).
# A number with no mark means an inactive call. Inconclusive results are not listed. Where a call stands in place of a potency, no number is given. Active and inactive are the calls of the source. Unless noted, calls come from the whole dose curve; as a rule, active = well fitted curve in the direction sought with a large enough effect in the repeat runs; inconclusive = weak or mixed curves; inactive = no such curve, though single readings can be large; an effect the other way counts as inactive or inconclusive.
# Columns and labels:
# [1] = qHTS assay to identify small molecule agonists of the hypoxia (HIF-1) signaling pathway - cell viability counter screen (AID 1224844; calls by dose curve; note: nearly all actives have a fitted effect of over 50% in size)
# How it was run: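 Cytotoxicity measured by CellTiter-Glo ATP luminescence in the wells also read for beta-lactamase signal. Cells were HRE-bla ME-180 (2,000/well, 0.5% dialyzed FBS), exposed to compounds for 17 h at 37C.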
# [2] = qHTS assay to identify small molecule agonists of H2AX (AID 1224845; active = well fitted activation curve with a large enough effect in the signal ratio in the repeat runs, not every such curve was filed as active; the % refers to the signal ratio)
# How it was run: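 Wild-type CHO-K1 cells plated overnight, then exposed 3 hr at 37C to compounds at 15 concentrations (0.76% DMSO). Lysed, then HTRF anti-pH2AX(S139)-cryptate/anti-H2AX-d2 detection after 24 hr at room temperature; emissions 665 and 620 nm.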
# [3] = qHTS assay to identify small molecule agonists of the hypoxia (HIF-1) signaling pathway (AID 1224846; active = well fitted activation curve with a large enough effect in the signal ratio in the repeat runs, not every such curve was filed as active; the % refers to the signal ratio)
# How it was run: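 Compounds added to ME-180 cells carrying hypoxia-response-element beta-lactamase reporter (0.5% dialyzed FBS, 5 h preplating), 17 h at 37C; agonist activity detected by CCF4-AM B/G FRET read-out.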
# [4] = qHTS assay to identify small molecule agonists of H2AX - cell viability counter screen (AID 1224847; calls by dose curve; note: top concentration of the series differs between compounds; nearly all actives have a fitted effect of over 30% in size)
# How it was run: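 CHO-K1 wt, 1000 cells/well, o/n 37C; cpds 15 conc, 3 h 37C, 0.76% DMSO; CellTiter-Glo, 30 min RT, luminescence.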
# [5] = qHTS assay to identify small molecule agonists of the estrogen related receptor (ERR) signaling pathway from Tox21 library (AID 1224849; calls by dose curve; note: nearly all actives have a fitted effect of over 15% in size); settings: ERR reporter cell line, ONE-Glo luciferase, 18 h; at 92.4 µM (top of the series) unless noted
# How it was run: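 Luminescent agonist read-out (One-Glo, 30-minute room-temperature incubation) following 18-hour compound treatment at 37 C of the ERR cell line, which had been plated 6 hours before dosing.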
# [6] = qHTS RealTime-Glo MT Cell Viability Assay in HepG2 cells - 24 hour (AID 1224867); note: nearly all actives have a fitted effect of over 50% in size
# How it was run: (§1)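 Real-time, nonlytic viability: 600 HepG2 cells/well mixed with NanoLuc enzyme plus prosubstrate; 5 h settle, compound (DMSO) added by pintool; luminescence monitored over 40 h at 37 C.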
# [7] = qHTS RealTime-Glo MT Cell Viability Assay in HEK293 cells - 32 hour (AID 1224868); note: nearly all actives have a fitted effect of over 50% in size; note: potency is the fitted concentration of half-maximal effect
# How it was run: (§2)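 Cells + reagent dispensed (600 cells/well, HEK293) → 5 h at 37 C/5% CO2 → 23 nL compound in DMSO pinned → 40 h at 37 C → luminescence read at 0, 8, 16, 24, 32, 40 h.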
# [8] = A CellTox Green Cytotoxicity Assay to monitor cytotoxicity in HEK293 cells - 0 hour (AID 1224869); note: nearly all actives have a fitted effect of over 50% in size
# How it was run: (§3)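 Fluorescence from a DNA-binding dye excluded by viable cells was measured repeatedly in the same HEK293 wells (600 cells/well) during continuous compound exposure at 37 C. Each assay gives one read point: 0, 8, 16, 24, 32 or 40 h.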
# [9] = qHTS RealTime-Glo MT Cell Viability Assay in HepG2 cells - 40 hour (AID 1224870); note: nearly all actives have a fitted effect of over 50% in size
# How it was run: (§4)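 HepG2 cells mixed with RealTime-Glo MT reagents (NanoLuc plus cell-permeant prosubstrate) were seeded at 600 cells/well, incubated 5 h at 37 C/5% CO2, then pinned with compounds in DMSO; nonlytic luminescence tracked viability during 40 h treatment.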
# [10] = A CellTox Green Cytotoxicity Assay to monitor cytotoxicity in HEK293 cells - 40 hour (AID 1224871); note: nearly all actives have a fitted effect of over 45% in size
# How it was run: as §3
# [11] = qHTS RealTime-Glo MT Cell Viability Assay in HEK293 cells - 16 hour (AID 1224872)
# How it was run: as §2
# [12] = qHTS RealTime-Glo MT Cell Viability Assay in HepG2 cells - 8 hour (AID 1224873); note: nearly all actives have a fitted effect of over 55% in size
# How it was run: as §4
# [13] = qHTS RealTime-Glo MT Cell Viability Assay in HEK293 cells - 40 hour (AID 1224874); settings: RealTime-Glo luminescence; max response: hits give low values; note: nearly all actives have a fitted effect of over 50% in size; note: potency is the fitted concentration of half-maximal effect
# How it was run: (§5)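 Luminescence, which tracks viable cell number through reduction of the prosubstrate to a NanoLuc substrate, was read over continuous 37 C culture. Cells (600/well) were premixed with reagent and rested 5 h before 23 nL of compound in DMSO was pinned.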
# [14] = A CellTox Green Cytotoxicity Assay to monitor cytotoxicity in HEK293 cells - 24 hour (AID 1224875); note: nearly all actives have a fitted effect of over 45% in size
# How it was run: as §3
# [15] = A CellTox Green Cytotoxicity Assay to monitor cytotoxicity in HepG2 cells - 16 hour (AID 1224876); note: nearly all actives have a fitted effect of over 45% in size
# How it was run: (§6)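 Real-time cytotoxicity: fluorescence of a cell-impermeant cyanine dye binding DNA of dead HepG2 cells, measured repeatedly (0–40 h) during compound exposure at 37 C. Cells seeded 600/well with reagent, dosed after 5 h.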
# [16] = qHTS RealTime-Glo MT Cell Viability Assay in HepG2 cells - 32 hour (AID 1224877); note: nearly all actives have a fitted effect of over 55% in size
# How it was run: as §1
# [17] = A CellTox Green Cytotoxicity Assay to monitor cytotoxicity in HepG2 cells - 24 hour (AID 1224878); note: nearly all actives have a fitted effect of over 45% in size
# How it was run: as §6
# [18] = A CellTox Green Cytotoxicity Assay to monitor cytotoxicity in HepG2 cells - 40 hour (AID 1224879); note: nearly all actives have a fitted effect of over 40% in size
# How it was run: as §6
# [19] = qHTS RealTime-Glo MT Cell Viability Assay in HEK293 cells - 0 hour (AID 1224880)
# How it was run: as §5
# [20] = qHTS assay to identify small molecule antagonists of the estrogen related receptor (ERR) signaling pathway from Tox21 library (AID 1224848); note: nearly all actives have a fitted effect of over 50% in size; note: potency is the fitted concentration of half-maximal effect
# How it was run: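 First, 2,000 ERR cells per well were plated and held 6 h at 37 C/5% CO2. Next, compounds in DMSO were pinned in and left 18 h at 37 C. Finally, ONE-Glo was added and luminescence read after 30 min at room temperature.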
smiles,measurement,setting,value
COCC(=O)N(c1c(C)cccc1C)N1CCOC1=O,Potency,[1],inactive
same,Potency,[2],inactive
same,outcome,[3],inactive
same,Potency,[4],inactive
same,"activity change, positive = activation",[5],0.713%
same,Potency,[6],inactive
same,Potency,[7],inactive
same,Potency,[8],inactive
same,Potency,[9],inactive
same,Potency,[10],inactive
same,Potency,[11],inactive
same,Potency,[12],inactive
same,max response,[13],0.893%
same,Potency,[14],inactive
same,Potency,[15],inactive
same,Potency,[16],inactive
same,Potency,[17],inactive
same,Potency,[18],inactive
same,outcome,[19],inactive
N#CCBr,Potency,[1],inactive
same,Potency,[2],inactive
same,outcome,[3],inactive
same,Potency,[4],inactive
same,Potency,[20],inactive
same,"activity change, positive = activation",[5],0.914%
same,Potency,[6],inactive
same,Potency,[7],inactive
same,Potency,[8],inactive
same,Potency,[9],inactive
same,Potency,[10],inactive
same,Potency,[11],inactive
same,Potency,[12],inactive
same,max response,[13],6.36%
same,Potency,[15],inactive
same,Potency,[16],inactive
same,Potency,[17],inactive
same,Potency,[18],inactive
same,outcome,[19],inactive
Cc1nnc2n1-c1sc(CCC(=O)N3CCOCC3)cc1C(c1ccccc1Cl)=NC2,Potency,[1],inactive
same,Potency,[2],inactive
same,outcome,[3],inactive
same,Potency,[4],inactive
same,Potency,[20],inactive
same,"activity change, positive = activation",[5],1.19% [at 42.5 µM]
same,Potency,[6],inactive
same,Potency,[7],inactive
same,Potency,[8],inactive
same,Potency,[10],inactive
same,Potency,[11],inactive
same,Potency,[12],inactive
same,max response,[13],-16.7%
same,Potency,[14],inactive
same,Potency,[15],inactive
same,Potency,[16],inactive
same,Potency,[17],inactive
same,Potency,[18],inactive
same,outcome,[19],inactive
CCCCN(CCCCO)N=O,Potency,[1],inactive
same,Potency,[2],inactive
same,outcome,[3],inactive
same,Potency,[4],inactive
same,Potency,[20],inactive
same,"activity change, positive = activation",[5],-8.16%
same,Potency,[6],inactive
same,Potency,[7],inactive
same,Potency,[8],inactive
same,Potency,[9],inactive
same,Potency,[10],inactive
same,Potency,[11],inactive
same,max response,[13],3.79%
same,Potency,[14],inactive
same,Potency,[15],inactive
same,Potency,[16],inactive
same,Potency,[17],inactive
same,Potency,[18],inactive
same,outcome,[19],inactive
Fc1ccc(C2(Cn3cncn3)OC2c2ccccc2Cl)cc1 (stereo unspecified),Potency,[1],inactive
same,Potency,[2],inactive
same,outcome,[3],inactive
same,Potency,[4],inactive
same,Potency,[20],48.6 µM (active)
same,"activity change, positive = activation",[5],-40.8%
same,Potency,[6],inactive
same,Potency,[7],43.6 µM (active)
same,Potency,[8],inactive
same,Potency,[9],inactive
same,Potency,[13],27.5 µM (active)
same,Potency,[14],inactive
same,Potency,[15],inactive
same,Potency,[16],inactive
same,outcome,[19],inactive
CCC#N,Potency,[1],inactive
same,Potency,[2],inactive
same,outcome,[3],inactive
same,Potency,[4],inactive
same,Potency,[20],inactive
same,"activity change, positive = activation",[5],0.336%
same,Potency,[6],inactive
same,Potency,[7],inactive
same,Potency,[8],inactive
same,Potency,[9],inactive
same,Potency,[10],inactive
same,Potency,[11],inactive
same,Potency,[12],inactive
same,max response,[13],0.0723%
same,Potency,[14],inactive
same,Potency,[15],inactive
same,Potency,[16],inactive
same,Potency,[17],inactive
same,Potency,[18],inactive
same,outcome,[19],inactive
